Screening results (PubChem)
Compounds with a hit are over-represented: about 4.2% of the library has one in this group of screens.
tim10-1 inh: growth inhibitors of tim10-1 mutant yeast; S. cerevisiae tim10-1 ts strain growth, BacTiter-Glo, 24 h; inhibition, % at 20 µM; hit rate 2.2% among 330,000; AID 463190;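 active = inhibition of at least 40%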;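 also: mutant grown at 25 °C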
NALP1 inh: blocks the NALP1 inflammasome reconstituted in yeast | S. cerevisiae NALP1/ASC/caspase-1 growth, X-gal OD620, 72 h | inhibition, % at 10 µM | hit rate 0.61% among 280,000 | AID 2071; in the data active = inhibition mostly above about 24%, no sharp cut-off; inactive = mostly below about 32%
NLRP3 yeast inh: blocks the NALP3 inflammasome reconstituted in yeast; Yeast reconstituted NLRP3/ASC/caspase-1, beta-gal luminescence, 24 h; inhibition, % at 10 µM; hit rate 0.39% among 330,000; AID 2825;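 active = inhibition of 50% or more; inactive = inhibition below 50%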
TIM10 inh: growth inhibitors of TIM10 yeast strain; inhibition, % at 10 µM; S. cerevisiae TIM10 strain growth, BacTiter-Glo luminescence, 24 h; hit rate 1.4% among 330,000;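 active = inhibition of 40% or more at the single tested concentration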;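 also: wild-type TIM10 isogenic control strain grown at permissive 25 °C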
V-ATPase pH: alters yeast V-ATPase proton transport; hit rate 0.37% among 350,000; S. cerevisiae, pHLuorin cytosolic pH fluorescence; response, % at 10 µM; in the data active = response mostly above about 7.3%, no sharp cut-off; inactive = mostly below about 5.4%; also: actives read high
tim23-1 inh: growth inhibitors of tim23-1 mutant yeast; hit rate 1.3% among 330,000; S. cerevisiae tim23-1 growth, BacTiter-Glo luminescence, 24 h; AID 463212; inhibition, % at 20 µM;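 active = growth inhibition of the mutant yeast at or above 50%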;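 also: temperature-sensitive mutant grown at 25 °C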
TIM10 conf: confirmation of TIM10 yeast growth inhibitors. shares compounds with TIM10 inh. S. cerevisiae tim10 strain growth, BacTiter-Glo luminescence, 24 h. inhibition, % at 10 µM. hit rate 63% among 4,600;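 active = inhibition of yeast growth at or above a set limit in either of two replicates at 10 µM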; also: this counterscreen used the strain with wild-type TIM10
A number is an active result; . = inactive; / = not tested or not shown.

SMILES	tim10-1 inh	NALP1 inh	NLRP3 yeast inh	TIM10 inh	V-ATPase pH	tim23-1 inh	TIM10 conf
CC1CCN(C(=S)c2cn(Cc3ccc(F)cc3)c3ccccc23)CC1	.	.	.	55	.	.	38
COc1nnc(-c2ccc(N3CCOCC3)c(NC(=O)C3CCCCC3)c2)c2ccccc12	.	.	.	41	.	.	.
Cc1ccc(CN(c2ccc(C(=O)N3CCCC3)cc2)S(C)(=O)=O)cc1	.	.	.	43.6	.	.	47.2
N/C(=N\OC(=O)COc1ccc(Cl)cc1)c1ccc(Cl)cc1	.	.	.	.	.	.	/
CC(C)Cn1c(SCC(N)=O)nnc1-c1cccc(S(=O)(=O)N2CCOCC2)c1	.	/	.	58.0	.	.	.
COc1ccc(C2(O)CCN(CC(=O)Nc3nc(-c4ccccc4)cs3)CC2)cc1	.	.	.	51.8	.	.	43.2
N/C(=N\OC(=O)CCCOc1ccccc1)c1ccc(Br)cc1	.	.	.	.	.	.	/
O=S(=O)(c1ccc(F)cc1)N1CCN(CC(O)COCc2ccccc2)CC1 (configuration not stated)	/	/	/	/	.	/	/
CNC(=O)c1sc(-c2cccnc2)nc1C	.	.	.	.	.	.	/
CC1CCN(S(=O)(=O)c2ccc(Cl)cc2Br)CC1	.	.	.	.	.	.	/
CCOC(=O)C1CCN(C(=O)c2cc3c(OC)c(OC)c(OC)cc3[nH]2)CC1	.	.	.	.	.	.	/
CSc1cc(-c2ccc(Cl)cc2)c(C(=O)NN)s1	.	.	.	44	.	.	27
Cc1ccc(S(=O)(=O)NC2CCCc3ccccc32)cc1C (configuration not stated)	.	.	.	45	.	.	.
CC(C)CCNC(=O)c1sc2ccc(S(=O)(=O)N3CCCCC3)cc2c1N	.	.	.	41	.	.	38
Clc1ccc(-c2noc(CSc3nnc(Cc4cccs4)n3-c3ccccc3)n2)cc1	.	.	.	97.2	.	.	.
S=c1[nH]nc(-c2ccc(Br)o2)n1Cc1ccccc1	.	.	.	46.1	.	.	34.6
CCOC(=O)CSC1=C(C#N)C(c2ccc(Cl)cc2)CC(=O)N1 (configuration not stated)	.	.	.	.	.	.	/
COc1ccccc1C1(CC(=O)N2CCCCC2)CCOC(C(C)C)C1 (configuration not stated)	.	.	.	48.3	.	.	.
COc1ccc(/C=N/NC(=S)N[C@H]2CC3CCC2C3)cc1 (some centres not stated)	.	.	.	47	.	.	36
COC(=O)c1ccccc1NC(=O)CSc1nnnn1C1CCCCC1	.	.	.	.	.	.	/
COc1ccccc1N1CCN(C(=O)c2ccc3nc(-c4ccco4)c(-c4ccco4)nc3c2)CC1	.	.	.	41.4	.	.	.
O=C1Nc2cc3c(cc2C1=O)sc1ccccc13	.	.	.	50	.	.	68
CS(=O)(=O)c1nc(-c2ccccc2)cc(C(F)(F)F)n1	.	.	.	45	.	.	.
Cc1nnc(SCC(=O)N2CCC(c3noc4ccc(F)cc34)CC2)s1	.	.	.	.	.	.	/
CCOC(=O)CSc1nnc(-c2ccoc2C)n1-c1ccc(OCC)cc1	.	.	.	45	.	.	.
SMILES	tim10-1 inh	NALP1 inh	NLRP3 yeast inh	TIM10 inh	V-ATPase pH	tim23-1 inh	TIM10 conf
Brc1ccc2[nH]c3c(N4CCc5ccccc5C4)ncnc3c2c1	.	.	.	43	/	.	.
CCOC(=O)C1=C(O)C(=O)N(c2ccc(S(N)(=O)=O)cc2)C1c1ccc(Br)cc1 (configuration not stated)	.	.	.	.	.	.	/
CC1CCCC(NC(=O)COC(=O)c2ccc([N+](=O)[O-])s2)C1C (configuration not stated)	.	/	.	62	.	.	61
COc1ccccc1N1CCN(C(=O)c2cc(-c3ccc(C)cc3)on2)CC1	.	.	.	40.1	.	.	35.8
O=C(CCc1ccccc1)NC(=S)Nc1cccc(Br)c1	.	.	.	47.7	.	.	.
Clc1nc(-c2ccccc2)cc(-c2ccc(Br)cc2)n1	.	/	.	42.0	.	.	33.2
Cc1cc(NC(=O)COc2ccccc2)n(-c2ccccc2)n1	.	.	.	.	.	.	/
O=C1CC(c2ccco2)CC(O)=C1C=Nc1ccccc1-c1ccccc1 (configuration not stated)	.	.	.	41.2	.	.	.
CC(C)n1c(N2CCN(S(=O)(=O)c3cccc([N+](=O)[O-])c3)CC2)nc2ccccc21	.	.	.	41.0	.	.	34.5
Cc1noc(C(=O)Nc2ccc3c(c2)OCO3)c1Cl	.	.	.	97	.	.	.
O=C(CN1CCN(S(=O)(=O)N2CCCCC2)CC1)Nc1ccc(Cl)c(Cl)c1	.	.	.	.	.	.	/
COc1ccccc1-n1c(SCC(N)=O)nc2sc3c(c2c1=O)CCC3	.	.	.	.	.	.	/
O=C(O)Cc1ccc(NC(=O)c2ccc3c(c2)C(=O)N(Cc2ccccc2)C3=O)cc1	/	/	/	/	.	/	/
CNc1nc(N)c([N+](=O)[O-])c(Nc2ccccc2OC)n1	.	.	.	44	.	.	52
COc1ccccc1NC(=O)Nc1ccc(Cc2ccncc2)cc1	.	.	.	44	.	.	39
COc1ccc(CNC(=O)N[C@@H](Cc2c[nH]c3ccccc23)C(=O)O)cc1	.	.	.	.	.	.	/
O=C(NCc1cccs1)C(NS(=O)(=O)c1cccc2nsnc12)c1ccccc1 (configuration not stated)	.	.	.	.	.	.	/
O=C(Nc1ccc(S(=O)(=O)N2CCCCCC2)cc1)c1ccc(Br)o1	.	.	.	55.7	.	.	49.6
CCCN(CCC)S(=O)(=O)c1ccc(C)cc1	.	.	.	.	.	.	/
CC(=O)Oc1ccc2nc(CN3C(=O)c4ccc([N+](=O)[O-])cc4C3=O)oc(=O)c2c1	.	.	.	.	.	.	/
S=c1[nH]c(-c2ccccc2)cn1-c1ccccc1	.	.	.	46	.	.	49
Cc1scc(C(=O)N/N=C/c2ccc(OCC(C)C)cc2)c1C	.	.	.	44	.	.	.
CNS(=O)(=O)c1ccc(CNC[C@H]2O[C@@H](n3ccc(N)nc3=O)[C@H](O)[C@@H]2O)cc1	/	/	/	/	.	/	/
COc1cc(CN2c3ccccc3C(=O)CS2(=O)=O)cc(OC)c1	.	/	/	.	.	.	/
CCOC(=O)c1cc(/C(C)=N/OC(=O)c2ccc(C(C)(C)C)cc2)on1	.	.	.	.	.	.	/
SMILES	tim10-1 inh	NALP1 inh	NLRP3 yeast inh	TIM10 inh	V-ATPase pH	tim23-1 inh	TIM10 conf
O=C(COC(=O)c1ccc([N+](=O)[O-])s1)Nc1ncc(C(F)(F)F)cc1Cl	.	.	.	65	.	.	72
CN(C(=O)c1cnc(N2CCN(c3ncccn3)CC2)c2ccccc12)c1ccc(Cl)cc1	.	.	.	52	.	.	28
COc1ccccc1Nc1nc(-c2cccc([N+](=O)[O-])c2)cs1	.	.	.	.	.	.	/
COc1cc(C=C2CN(C)C(=O)C2=O)ccc1O	/	/	/	/	.	/	/
COC(=O)CCCCCN1C(=O)/C(=C\c2ccncc2)SC1=S	.	.	.	42	.	.	28
Cc1cccc2nc(-c3ccccc3)nc(N3CCC(O)(c4ccc(Cl)cc4)CC3)c12	.	.	.	43	.	.	55
COc1ccc(-c2cc3c(nn2)-c2ccccc2C3=O)cc1	.	.	.	42	.	.	45
